EWS-Fli inh – EWS/Fli-driven NR0B1 reporter inhibitors, primary screen, A673 cells, NR0B1 luciferase, luminescence, MLPCN library; inhibition, % at 12.6 µM; 350,000 compounds, 0.67% hits; viability-normalised;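 active = mean inhibition of at least 50% after viability correction, with every replicate also passing that limit; inconclusive = mean reaches 50% but only one of two replicates passes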;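 note: firefly luciferase signal divided by Alamar Blue viability fluorescence both relative to DMSO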
LGR2 inh – inhibitors of bursicon-induced LGR2 CRE-luciferase signal, primary screen, cell-based, HEK293, CRE-luciferase reporter, bursicon stimulation | Drosophila bursicon receptor LGR2 (rickets) | bursicon-stimulated, 4 h | inhibition, % at 9.99 µM | 380,000 compounds, 0.35% hits;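 active = drop in luminescence signal, shown as inhibition above about 50% in the replicate tests, limit read from the data, passing the limit was not always enough; inconclusive = probably only some replicates passing the limit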;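 note: agonist challenge used bursicon conditioned medium at about half maximal strength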
CF NFkB block – inhibitors of PAF-induced NF-kB signaling, primary screen, cell-based, GFP fluorescence, uHTS; KKLEB NF-kB-GFP reporter, GFP fluorescence overnight; inhibition, % at 5 µM; 360,000 compounds, 0.86% hits; AID 588850, 2011;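 active = at least 50% inhibition at 5 µM, scaled per plate between neutral and stimulator controls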;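 note: PAF is a Pseudomonas aeruginosa culture filtrate used as stimulus; plate controls were PAF-stimulated DMSO wells for no effect and unstimulated DMSO wells for full effect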
KKLEB tox – cytotoxicity in KKLEB CF airway cells, primary screen, cytotoxicity control for CF NF-kB inhibitor project, cell-based, uHTS, fluorescence assay plates | KKLEB CF airway cells viability, ATPlite luminescence, overnight; stronger effect = lower value; cells stimulated with P. aeruginosa culture filtrate | activity change (cytotoxicity), % at 5 µM | 360,000 compounds, 0.36% hits | AID 602141, 2011;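 active = corrected activity change at or below -50% at 5 µM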
TWEAK-Fn14 inh – inhibitors of TWEAK-Fn14 signaling, primary screen, luciferase reporter cells, uHTS; TWEAK-stimulated Fn14 reporter cells, luciferase luminescence, 8 h; inhibition, % at 10 µM; 360,000 compounds, 2% hits; AID 1159606, 2016; in the data active = inhibition above about 50%
TROY signal inh – inhibitors of TROY-driven NF-kB signaling, primary screen, Q293 LMP1-TROYcd cells, NF-kB luciferase, uHTS | 360,000 compounds, 0.98% hits | inhibition, % at 10 µM | Q293 LMP1-TROYcd NF-kB luciferase reporter, 4 h;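 active = compounds whose plate-normalised and pattern-corrected inhibition of the luciferase reporter signal at the single screening dose is 50% or more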
CF NFkB conf – inhibitors of PAF-induced NF-kB signaling, retest, confirmation, cell-based, GFP fluorescence, single concentration; shares compounds with CF NFkB block; KKLEB CF airway cells, overnight; inhibition, % at 5 µM; 1,300 compounds, 64% hits; in the data active = inhibition above about 40%;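 note: stimulus PAF is a Pseudomonas aeruginosa filtrate and not platelet activating factor; plate controls were DMSO wells with stimulus for no effect and unstimulated DMSO wells for full effect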
* hit, by the source's call; ? = inconclusive; / = no result given. Sampled rows, rich in hits. Any-hit rate of the full collection: about 2.6%.

SMILES	EWS-Fli inh	LGR2 inh	CF NFkB block	KKLEB tox	TWEAK-Fn14 inh	TROY signal inh	CF NFkB conf
O=C(O)/C=C/c1ccc2c(-c3ccccc3)onc2c1	-8.0	15.8	59.0*	-15.6	20.2	0.8	73.9*
COC(=O)c1cc(=O)n(Cc2ccc(OC)c(OC)c2)c(=Nc2ccc(F)cc2)s1	3.5	61.6*	54.1*	-20.7	65.1*	28.4	-86.0
COc1ccc(CN(C)C[C@@H]2Oc3ccc(NC(=O)Nc4cccc5ccccc45)cc3CC(=O)N([C@H](C)CO)C[C@@H]2C)cc1	-2.5	14.3	/	/	/	/	/
COc1cc(-c2noc(C)c2/C=C/c2ccc(C(=O)O)cc2)cc(OC)c1OC	10.9	-30.3	-21.0	0.4	16.6	-0.1	/
COc1ccccc1C#Cc1ccc([C@H]2[C@@H](CO)N3CCCCN(C(=O)C4CCC4)C[C@@H]23)cc1	2.1	-0.6	/	/	/	/	/
Oc1ccc(Nc2ncnc3scc(-c4ccccc4)c23)cc1	16.5	-2.8	61.0*	-15.6	63.3*	32.7	78.0*
COCCN(Cc1cc2cc(C)cc(C)c2nc1Cl)C(=O)Nc1ccccc1	43.3	-6.5	11.2	-5.7	4.6	-0.4	/
COc1ccccc1-c1cn(CC[C@@H]2CC[C@@H](NC(=O)CCN3CCCCC3)[C@H](CO)O2)nn1	0.9	0.9	/	/	/	/	/
CCOc1ccc(C(C(=O)NC2CCCC2)N(C(=O)c2snc(C(N)=O)c2N)c2cccc(O)c2)cc1 (stereo unspecified)	-5.9	1.9	75.0*	-11.0	26.7	12.8	69.8*
CCCCCOC(=O)c1[nH]c2c(c1C)C(=O)CC(c1ccco1)C2 (stereo unspecified)	/	/	52.4*	-47.0	38.6	21.1	84.5*
CCOCC(=O)Nc1nc2ccc(OCC)cc2s1	/	/	-6.3	-9.6	3.3	-48.5	/
Cc1ccc(C(=O)Nc2cccc(C(F)(F)F)c2)cc1NC(=O)c1cnnc2ccccc12	-0.4	-2.7	53.1*	-24.7	-37.6	-4.4	51.6*
O=C(Nc1cccnc1)c1sc2cccc(F)c2c1Cl	-40.3	-31.0	52.6*	-9.0	46.5	-25.3	53.7*
C[C@@H]1CN([C@H](C)CO)C(=O)c2cc(NS(=O)(=O)c3cccs3)ccc2O[C@@H]1CN(C)C(=O)Nc1ccc(C(F)(F)F)cc1	-3.5	-8.9	/	/	/	/	/
COc1ccc(-c2csc(NC(=O)c3ccccc3F)n2)cc1	-16.9	-2.9	-4.9	-2.7	6.7	-9.0	/
COc1ccccc1NC(=O)N1C[C@@H]2N[C@H](C1)C2c1ccc(-c2ccccc2)cc1 (stereo partly specified)	-5.9	5.8	/	/	/	/	/
CC1(C)CC(=O)C(C2C3=C(CC(C)(C)CC3=O)Oc3c(Br)cc(Br)cc32)=C(O)C1 (stereo unspecified)	15.0	18.3	56.1*	-6.4	61.7*	45.8	56.8*
c1ccc2c(c1)C(=NCC1CCCO1)NC2=NCC1CCCO1 (stereo unspecified)	6.0	-5.1	2.1	-3.5	5.3	-24.1	/
C[C@@H]1CN([C@@H](C)CO)S(=O)(=O)c2ccc(C#Cc3ccccn3)cc2O[C@@H]1CN(C)C(=O)C1CC1	-4.8	1.6	/	/	/	/	/
O=C(NCc1ccc2c(c1)OCO2)c1nc(S(=O)(=O)Cc2ccccc2F)ncc1Cl	/	7.6	86.2*	-1.7	78.9*	76.1*	41.7*
Cc1ccc(CNc2ncnc(N)c2[N+](=O)[O-])cc1	-19.3	-29.4	63.0*	-9.6	40.7	1.2	65.5*
COc1ccc(CNC(=O)c2nc(S(=O)(=O)Cc3ccccc3)ncc2Cl)cc1	/	-1.0	89.5*	-20.5	72.8*	59.2*	70.8*
COc1ccc(NC(=O)N[C@@H]2C=C[C@@H](CC(=O)NC3CCCCC3)O[C@H]2CO)cc1	-8.6	-0.1	/	/	/	/	/

Bioassay records as filed in PubChem.
